Laboratory results as given in the supplement of paper PMC10849652.
Of roughly 7,900 targets only a part is listed; those with a hit were picked by preference. About 0.6% of all pairs of compound and target were hits.

target: ZW10 (UniProt O43264); assay: log2 fold change, soluble protein after heating vs DMSO (PISA); higher = thermal stabilisation; K562 cells, 10 uM, 30 min; active = over 0.2 and 3.5 SD of the protein, either way, in both replicates (recomputed)
Method in brief: (§1)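 Thermal stability values are relative to control samples and come from duplicates. They are expressed as log2 fold changes. For measurement, K562 cells (2×10^6 cells/mL) received 10 μM compound for 30 min, and aliquots were heated for 3 min over 48°C-58°C, pooled, and extracted at 4°C in PBS with 0.5% NP-40. Soluble protein, the supernatant after 21,000xg for 90 min, was quantified by TMTpro 16plex LC-MS/MS with equalised channel sums.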

Sequence of ZW10 (O43264 whole entry, looked up): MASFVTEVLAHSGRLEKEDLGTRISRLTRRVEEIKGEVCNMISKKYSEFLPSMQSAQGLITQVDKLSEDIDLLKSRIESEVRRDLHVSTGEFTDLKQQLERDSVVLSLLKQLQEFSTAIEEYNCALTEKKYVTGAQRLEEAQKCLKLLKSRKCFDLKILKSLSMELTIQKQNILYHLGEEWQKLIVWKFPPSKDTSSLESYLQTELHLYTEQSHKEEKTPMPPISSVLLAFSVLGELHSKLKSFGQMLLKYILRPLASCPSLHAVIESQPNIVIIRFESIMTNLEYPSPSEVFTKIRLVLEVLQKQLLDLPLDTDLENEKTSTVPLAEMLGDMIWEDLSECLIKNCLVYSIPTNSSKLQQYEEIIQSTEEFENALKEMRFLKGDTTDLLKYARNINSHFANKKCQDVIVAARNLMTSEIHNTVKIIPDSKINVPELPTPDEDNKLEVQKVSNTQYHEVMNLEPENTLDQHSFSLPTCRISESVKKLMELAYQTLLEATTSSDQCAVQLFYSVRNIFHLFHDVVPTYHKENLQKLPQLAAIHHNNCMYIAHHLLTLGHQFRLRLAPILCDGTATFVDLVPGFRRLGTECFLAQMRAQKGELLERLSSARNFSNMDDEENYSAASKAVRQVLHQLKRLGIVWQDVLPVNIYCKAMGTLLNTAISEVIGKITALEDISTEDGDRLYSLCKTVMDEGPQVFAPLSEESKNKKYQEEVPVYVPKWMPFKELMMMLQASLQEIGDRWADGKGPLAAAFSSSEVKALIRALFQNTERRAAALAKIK

log2 fold change, inactive:
C[C@@H]1COCCN1c1cc(C2(S(C)(=O)=O)CC2)nc(-c2cccc3[nH]ccc23)n1 -0.029, CC[C@H](C)n1cc(C)c2c(C(=O)NCc3c(C)cc(C)[nH]c3=O)cc(-c3ccc(N4CCNCC4)nc3)cc21 0.077, Cc1cn(-c2cc(NC(=O)c3ccc(C)c(Nc4nccc(-c5cccnc5)n4)c3)cc(C(F)(F)F)c2)cn1 [nilotinib] -0.088, CC(=O)c1cnc2ccc(-c3cc(Cl)c(O)c(Cl)c3)nc2c1N[C@H]1CC[C@H](CN(C)C)CC1 0.011, C=CC(=O)N1CCC[C@@H](n2nc(-c3ccc(Oc4ccccc4)cc3)c3c(N)ncnc32)C1 [ibrutinib] -0.007, Cn1cc(-c2ccc3c(c2)CCN3C(=O)Cc2cccc(C(F)(F)F)c2)c2c(N)ncnc21 -0.076, C[C@@H](N)c1ccc(C(=O)Nc2ccnc3[nH]ccc23)cc1 0.129

target: ZWILCH (UniProt Q9H900); assay: as above
Sequence (Q9H900 whole entry, looked up): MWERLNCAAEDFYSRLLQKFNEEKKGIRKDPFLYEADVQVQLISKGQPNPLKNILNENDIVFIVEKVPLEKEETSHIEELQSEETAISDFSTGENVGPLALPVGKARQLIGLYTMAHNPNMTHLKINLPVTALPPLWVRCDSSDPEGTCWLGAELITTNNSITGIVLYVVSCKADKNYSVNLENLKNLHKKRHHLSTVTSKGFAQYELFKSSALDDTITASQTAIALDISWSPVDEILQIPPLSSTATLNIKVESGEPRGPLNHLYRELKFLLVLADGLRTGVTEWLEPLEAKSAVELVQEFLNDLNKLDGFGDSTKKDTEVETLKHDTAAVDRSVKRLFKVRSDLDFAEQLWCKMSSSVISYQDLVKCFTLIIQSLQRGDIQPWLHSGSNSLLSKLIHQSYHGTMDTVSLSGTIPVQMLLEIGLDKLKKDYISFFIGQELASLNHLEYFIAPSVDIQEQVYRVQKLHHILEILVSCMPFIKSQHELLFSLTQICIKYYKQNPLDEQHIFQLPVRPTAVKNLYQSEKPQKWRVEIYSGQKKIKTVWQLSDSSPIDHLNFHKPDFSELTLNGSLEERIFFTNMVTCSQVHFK
Method in brief: as §1

log2 fold change, inactive:
NC1(c2ccc(-c3nc4ccn5c(=O)[nH]nc5c4cc3-c3ccccc3)cc2)CCC1 -0.097, CNCc1ccc(-c2[nH]c3cc(F)cc4c3c2CCNC4=O)cc1 [rucaparib] -0.051, COc1cccc2cc(-c3nc([C@H]4CC[C@H](C(=O)O)CC4)n4ncnc(N)c34)[nH]c12 -0.041, Cc1ccc(NC(=O)c2cccc(N(C)C)c2)cc1NC(=O)c1ccc(O)cc1 0.238, Cn1cncc1[C@@](N)(c1ccc(Cl)cc1)c1ccc2c(c1)c(-c1cccc(Cl)c1)cc(=O)n2C [tipifarnib] -0.01, Cc1ccc(C(=O)N(CCCN)[C@@H](c2nc3cc(Cl)ccc3c(=O)n2Cc2ccccc2)C(C)C)cc1 [ispinesib] -0.045, CN(CCOc1ccc(C[C@@H]2SC(=O)NC2=O)cc1)c1ccccn1 (racemic) [rosiglitazone] 0.018, CS(=O)(=O)CCNCc1ccc(-c2ccc3ncnc(Nc4ccc(OCc5cccc(F)c5)c(Cl)c4)c3c2)o1 [lapatinib] 0.018, COc1cc2nc(-c3cc(F)ccc3O)nc(N[C@@H]3CNC[C@H]3C(C)(C)O)c2cc1OC 0.03, Nc1ccccc1NC(=O)c1ccc(CNC(=O)OCc2cccnc2)cc1 [entinostat] 0.002, O=C1NC(=O)/C(=C\c2ccc3nccnc3c2)S1 0.056, Oc1cc(-c2nc(-c3ccccc3)[nH]c2-c2ccncc2)ccc1Cl -0.002, O=C1NC(=NCc2cccs2)S/C1=C\c1ccc2ncccc2c1 0.023, Cc1ccc(-n2nc(C(C)(C)C)cc2NC(=O)Nc2ccc(OCCN3CCOCC3)c3ccccc23)cc1 [doramapimod] -0.002, CNC(=O)c1ccccc1Nc1nc(Nc2ccc(N3CCOCC3)cc2OC)ncc1Cl 0.027, CNC(=O)c1ccc(Nc2ncc(C(F)(F)F)c(NCc3nccnc3N(C)S(C)(=O)=O)n2)cc1 [defactinib] -0.007, C/C(=N\NC(=O)c1cccc(S(=O)(=O)N2CCOCC2)c1)c1cc(Cl)ccc1O 0.038, CCCc1cc(C)[nH]c(=O)c1CNC(=O)c1cc(-c2ccnc(N3CCN(C)CC3)c2)cc2c1cnn2C(C)C 0.004, CN1CCc2c(c3ccccc3n2Cc2ccc(C(=O)NO)cc2)C1 [Tubastatin A] -0.028, CN1CCN(CCOc2cc(OC3CCOCC3)c3c(Nc4c(Cl)ccc5c4OCO5)ncnc3c2)CC1 [saracatinib] -0.012, NC(=O)c1ccc2nc(-c3ccc(Oc4ccc(Cl)cc4)cc3)[nH]c2c1 -0.028, COc1cc(C(=O)O)ccc1NC(=O)[C@@H]1N[C@@H](CC(C)(C)C)[C@](C#N)(c2ccc(Cl)cc2F)[C@H]1c1cccc(Cl)c1F [idasanutlin] -0.051, COC(=O)N[C@@H](C)CNc1nccc(-c2cn(C(C)C)nc2-c2cc(Cl)cc(NS(C)(=O)=O)c2F)n1 [encorafenib] 0.076, C[C@@H]1COCCN1c1cc(C2(S(C)(=O)=O)CC2)nc(-c2cccc3[nH]ccc23)n1 -0.04, CC[C@H](C)n1cc(C)c2c(C(=O)NCc3c(C)cc(C)[nH]c3=O)cc(-c3ccc(N4CCNCC4)nc3)cc21 0.048, Cc1cn(-c2cc(NC(=O)c3ccc(C)c(Nc4nccc(-c5cccnc5)n4)c3)cc(C(F)(F)F)c2)cn1 [nilotinib] -0.047, CC(=O)c1cnc2ccc(-c3cc(Cl)c(O)c(Cl)c3)nc2c1N[C@H]1CC[C@H](CN(C)C)CC1 0.004, C=CC(=O)N1CCC[C@@H](n2nc(-c3ccc(Oc4ccccc4)cc3)c3c(N)ncnc32)C1 [ibrutinib] -0.014, Cn1cc(-c2ccc3c(c2)CCN3C(=O)Cc2cccc(C(F)(F)F)c2)c2c(N)ncnc21 -0.057, C[C@@H](N)c1ccc(C(=O)Nc2ccnc3[nH]ccc23)cc1 0.014
